Source: PubChem
This is a sample that favours compounds with a hit; in the whole collection about 12% have one here.
L major viab – Leishmania major promastigote growth inhibition; Leishmania major promastigotes, resazurin fluorescence viability; inhibition, % at 10 µM; hit rate 9% among 200,000; in the data active means inhibition above about 50%;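 further: promastigotes grown with compound for 44 hours at 28 °C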
KCC2 mod – KCC2 (human) Cl- transport modulation. hit rate 2.2% among 190,000. B-score of Tl+ flux slope (higher = more flux/activation; lower = inhibition) at 10 µM. KCC2 cells, thallium flux FluoZin-2 fluorescence. Q9H2X9. AID 1456;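 active means thallium flux slope and its plate-corrected score both differing from the plate sample mean at a set confidence after two filtering rounds, in either direction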;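 further: slope of fluorescence scaled to starting intensity during 10 to 20 s after thallium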
Target sequence (Q9H2X9 whole entry, looked up): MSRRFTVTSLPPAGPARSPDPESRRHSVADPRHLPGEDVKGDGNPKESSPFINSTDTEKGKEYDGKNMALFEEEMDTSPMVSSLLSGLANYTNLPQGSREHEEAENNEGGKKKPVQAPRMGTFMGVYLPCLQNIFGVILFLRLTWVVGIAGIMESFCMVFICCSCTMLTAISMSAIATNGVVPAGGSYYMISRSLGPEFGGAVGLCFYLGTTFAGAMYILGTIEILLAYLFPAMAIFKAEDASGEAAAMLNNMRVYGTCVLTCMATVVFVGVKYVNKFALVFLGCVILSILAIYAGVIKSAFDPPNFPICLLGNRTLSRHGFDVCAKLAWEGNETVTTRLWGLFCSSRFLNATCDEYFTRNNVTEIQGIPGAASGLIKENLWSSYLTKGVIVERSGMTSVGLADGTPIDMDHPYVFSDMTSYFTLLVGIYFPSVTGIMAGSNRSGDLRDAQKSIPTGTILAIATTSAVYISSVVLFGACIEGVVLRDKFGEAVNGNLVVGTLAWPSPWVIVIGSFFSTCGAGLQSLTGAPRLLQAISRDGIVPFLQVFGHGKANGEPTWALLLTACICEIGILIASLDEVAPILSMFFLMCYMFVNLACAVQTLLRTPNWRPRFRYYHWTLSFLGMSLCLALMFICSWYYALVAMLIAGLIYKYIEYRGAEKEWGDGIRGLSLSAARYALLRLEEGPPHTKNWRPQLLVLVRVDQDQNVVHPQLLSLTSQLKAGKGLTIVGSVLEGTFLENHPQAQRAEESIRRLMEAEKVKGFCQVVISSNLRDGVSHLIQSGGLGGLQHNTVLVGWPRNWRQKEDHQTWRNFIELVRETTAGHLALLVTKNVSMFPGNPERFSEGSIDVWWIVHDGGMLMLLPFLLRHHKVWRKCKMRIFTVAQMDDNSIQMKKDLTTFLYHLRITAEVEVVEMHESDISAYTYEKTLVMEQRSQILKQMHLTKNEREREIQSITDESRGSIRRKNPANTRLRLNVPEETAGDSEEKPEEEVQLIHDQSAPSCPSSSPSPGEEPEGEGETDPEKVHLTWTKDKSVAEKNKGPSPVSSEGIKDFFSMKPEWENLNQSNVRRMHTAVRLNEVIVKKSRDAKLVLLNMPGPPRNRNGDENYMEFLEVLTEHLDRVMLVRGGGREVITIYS
m-calpain inh – blocks pig calpain II enzyme activity. purified calpain II, fluorogenic peptide substrate, 30 min. inhibition, % at 16 µM. hit rate 0.37% among 220,000;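 active means inhibition above about 50%, limit read from the data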
ROMK mod – modulators of human ROMK potassium channel; P48048; Tet-inducible ROMK, thallium flux fluorescence; actives lie on both sides; B-score at 10 µM; hit rate 2% among 130,000; AID 1918;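 active means signal ratio slope over the read window, or its plate-corrected B-score, at least 3 SD from the plate mean, either direction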;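 further: B-score of the F/F0 ratio slope over 7 to 12 s after thallium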
WT yeast gro inh – growth inhibition of WT yeast, mitochondrial fusion screen; hit rate 2.1% among 190,000; inhibition, % at 10 µM; mitochondrial fusion phenotypic screen, WT strain; AID 1362; in the data active means inhibition above about 58%; tested in S. cerevisiae
* = called active by the depositor; i = inactive; nt = no result shown.

SMILES	L major viab	KCC2 mod	m-calpain inh	ROMK mod	WT yeast gro inh
CN1C2CCC1/C(=C/c1cccn1C)C(=O)/C2=C\c1cccn1C	20	i	36	nt	33
CC(C)(C)c1ccc(OCC(=O)N2CCCCCC2)c(Br)c1	27	-0.2	38	-1.7	68*
COc1ccc(Cn2c(-c3ccc(OC)c(O)c3)nc3ccccc32)cc1O	15	-1.6	-28	0.18	-14
Cc1cc2nnc(SCCCCN3C(=O)c4ccccc4C3=O)n2c2ccccc12	-7	-0.93	11	nt	28
CCOC(=O)c1c(C)nc2ccc(Cl)cc2c1-c1ccccc1	51*	-0.68	13	-0.33	64*
CCC(Sc1ccc2nnc(CCNS(=O)(=O)c3ccc(OC)cc3)n2n1)C(=O)OC (stereo not drawn)	-1	0.16	8	-0.029	-8
Cn1c(=O)oc2cc(S(=O)(=O)NCc3ccccc3)ccc21	-6	0.84	0	0.36	-2
CC(=O)NC(=S)Nc1cc(C(F)(F)F)ccc1N1CCOCC1	-3	0.28	-12	-1.9	-6
CNC(=S)NNC(=O)c1ccccc1F	-6	0.56	90*	0.2	-1
CC(=O)Nc1ccc(Nc2cc(C)nc3c(-c4ccccc4)c(C)nn23)cc1	85*	-2.1	-3	-0.17	25
CON(C)S(=O)(=O)c1ccc2c(c1)N(Cc1ccc(C)cc1)C(=O)C1CCCN21 (stereo not drawn)	0	0.23	-73	0.13	-1
O=C(Nc1ccc(OC(F)(F)C(F)F)c(NC(=O)c2cccc(F)c2)c1)c1cccc(F)c1	-5	1.3	-11	1.1	-4
Cc1ccc(NCCC(=O)c2cccs2)cc1C	43	0.53	5	0.23	4
Cc1sc2nc(CSc3ccccc3)nc(NCCN(C)C)c2c1C	92*	1.5	-9	nt	15
O=S(=O)(NC1CCc2ccccc21)c1ccc(S(=O)(=O)N2CCCC2)cc1 (stereo not drawn)	72*	-0.86	-9	-0.53	-11
CC(C)(C)C(=O)NC1CCN(S(=O)(=O)c2cccc(C(F)(F)F)c2)CC1	-3	-1	14	0.63	-15
COc1ccc(S(=O)(=O)N(CC(=O)Nc2ccc(S(=O)(=O)N3CCOCC3)cc2)c2ccccc2)cc1	15	0.88	-68	nt	10
CCn1cc(C(=O)NCc2ccc3c(c2)OCO3)c(=O)c2cc(F)c(N3CCN(C)CC3)cc21	79*	-1.4	nt	nt	10
O=C(NCCCc1ccccc1)Nc1cccc(Cl)c1	6	-2.5	37	nt	77*
O=C(CNC(=O)c1ccccc1)N/N=C/c1cccs1	9	-0.047	-2	nt	-3
O=c1cc(N2CCCCC2)c(-c2ccccc2)nn1Cc1ccccc1	13	-0.69	15	-3.1*	76*
Cc1ccsc1/C=N/NC(=O)c1sccc1C	-4	5.7*	3	nt	-17
COc1ccc(NC(=O)Nc2sc(NS(=O)(=O)c3ccccc3)nc2C)cc1	-10	0.72	-26	0.15	6
CS(=O)(=O)c1ccc(C(=O)OCC(=O)NC2CCS(=O)(=O)C2)cc1[N+](=O)[O-] (stereo not drawn)	0	0.02	26	0.0017	-12
Nc1ccc(N(c2ccccc2)c2ccc(N)cc2)cc1	100*	-0.78	10	nt	-10
SMILES	L major viab	KCC2 mod	m-calpain inh	ROMK mod	WT yeast gro inh
Cc1cccc2nc(COc3ccc4ccccc4c3Br)cn12	nt	1.3	-6	nt	nt
CN1/C(=C\P(=O)(N(C)C)N(C)C)C(C)(C)c2ccccc21	99*	nt	-26	0.00053	7
CC1(C)Cc2ccccc2C2=NNC(=O)C2=N1	100*	0.69	i	-0.28	-24
CC(=C/C(=O)O)/C(=C/c1ccccc1)C(=O)O	-3	0.94	46	nt	-26
CSC(=NC#N)N1CCN(c2cccc(Cl)c2)CC1	27	-1.4	-34	nt	17
COc1ccc(C(=O)C[n+]2cn(C(F)F)c3ccccc32)c(F)c1	2	-0.042	-8	0.12	70*
CCCNC(=O)CN(C)S(=O)(=O)c1c(C)cc(C)cc1C	0	0.69	-11	0.53	7
CCC(=O)N1c2ccc(C)cc2C2=NNC(=S)NC21O (stereo not drawn)	-1	5.4*	19	0.1	12
COC(=O)c1cc(=O)n(Cc2ccc3c(c2)OCO3)c(=Nc2ccc(F)cc2)s1	87*	1	-92	nt	12
Cc1ccc(S(=O)(=O)Nc2c(C)n(C)n(-c3ccccc3)c2=O)cc1C(=O)OCC(=O)N1CCCC(C)C1 (stereo not drawn)	32	0.51	-10	1.4	-6
